Results on 11 compounds are retold here after PubChem BioAssay (NCI).

What all share (assay): NCI-60 one-dose screen, 48 h (100 = growth as untreated, 0 = no growth, -100 = all killed)
Experiment [1] deals with SK-MEL-2 melanoma.
The subject of experiment [2] is EKVX NSCLC. Conditions: 10 µM unless noted.
In experiment [3] the test system is SN12C renal.
Experiment [4] concerns UO-31 renal.
Experiment [5] concerns TK-10 renal.
For experiment [6], the system named is ACHN renal. Conditions: 10 µM unless noted.
Experiment [7] deals with CAKI-1 renal.
Experiment [8] has as its system A498 renal.
Experiment [9] deals with CCRF-CEM leukemia. The settings on record: 10 µM unless noted.
Experiment [10] deals with MOLT-4 leukemia.

Values joined by “and” are separate entries in the source; they are usually repeats but may differ in a detail not shown here. Identical values can stand only once. The panel holds about 83,000 compounds, 20% with a hit somewhere; the sample as a whole holds those more often.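 Single-dose data. Exposure time 48 hours. Values below 10 considered active.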 Active and inactive are the calls of the source.

Regarding `NC1=CC(=O)c2ccccc2C1=O`, the growth in experiment [1] (10 µM unless noted) was 88.6% (inactive); in [2] it was 95% (inactive); in experiment [3] (10 µM unless noted) it was 85.5% (inactive); in [4] (10 µM unless noted), 71.1% (inactive); in experiment [5] (10 µM unless noted), 125% (inactive); in experiment [6] it was 79.9% (inactive). The growth is 91.9% (inactive) in experiment [7] (10 µM unless noted), 90% (inactive) in [8] (10 µM unless noted), 85.4% (inactive) in [9] and 94.3% (inactive) in experiment [10] (10 µM unless noted).
With `Cn1c2ccccc2c2nnc(N/N=C/c3ccccn3)nc21`, the growth in experiment [1] (10 µM unless noted) is 51.3% (inactive); in [2] it was -11.9% (active); in experiment [3] (10 µM unless noted), 12.3% (inactive); in experiment [4] (10 µM unless noted), 4.82% (active); in experiment [5] (10 µM unless noted), -18.9% (active); in [6], -4.67% (active). The growth in experiment [7] (10 µM unless noted) is -21.1% (active); in experiment [8] (10 µM unless noted) it was 34.5% (inactive); in experiment [9], -37.2% (active); in [10] (10 µM unless noted), -21.7% (active).
With `NC(=O)/C=C/C(=O)c1c(Cl)cccc1Cl`, the growth in experiment [1] (10 µM unless noted) is -67.4% (active); in [2], -36.4% (active); in experiment [3] (10 µM unless noted) it was -90.2% (active); in experiment [4] (10 µM unless noted) it was -86.4% (active); in experiment [5] (10 µM unless noted), -83.7% (active); in [6] it was -76.3% (active). Besides, the growth in [7] (10 µM unless noted) was -86.9% (active); in experiment [8] (10 µM unless noted), -58.4% (active); in [9], -33.9% (active); in [10] (10 µM unless noted) it was -26.3% (active).
Regarding `COc1cc(NS(C)(=O)=O)ccc1Nc1c2ccccc2nc2ccccc12`, the growth was 96.5% [2.5 µM] (inactive) in [1] (10 µM unless noted); 58.8% [2.5 µM] (inactive) in [2]; 17.7% (inactive) in experiment [3] (2.5 µM); 10.6% (inactive) [middle of 4 runs] in experiment [3] (10 µM); 34.3% [2.5 µM] (inactive) in experiment [4] (10 µM unless noted); 16.3% [2.5 µM] (inactive) in experiment [7] (10 µM unless noted). The results for the growth in experiment [8] (10 µM unless noted), in [9] and in [10] (10 µM unless noted) were -7.27% [2.5 µM] (active), 3.36% [2.5 µM] (active) and 1.03% [2.5 µM] (active), respectively.
Take `NC(=S)N/N=C/c1ccc(Cl)s1`: the growth was 105% (inactive) in experiment [1] (10 µM unless noted); 76.6% (inactive) in experiment [2]; 101% (inactive) in experiment [3] (10 µM unless noted); 100% (inactive) in experiment [4] (10 µM unless noted); 105% (inactive) in experiment [5] (10 µM unless noted); 109% (inactive) in [6]. Also, the growth is 98.1% (inactive) in [7] (10 µM unless noted), 97.1% (inactive) in [8] (10 µM unless noted), 94.6% (inactive) in experiment [9] and 99.2% (inactive) in experiment [10] (10 µM unless noted).
As to `COc1ccc(-c2cscc2N)cc1`, the growth in experiment [1] (10 µM) is 95.1% (inactive); in experiment [1] (100 µM), 24.6% (inactive); in experiment [2], 51.4% [100 µM] (inactive); in [3] (10 µM), 71.2% (inactive); in experiment [3] (100 µM), 55.1% (inactive); in experiment [4] (10 µM), 78% (inactive). The growth in [4] (100 µM) was 27% (inactive); in [5] (10 µM) it was 101% (inactive); in [5] (100 µM), 74.4% (inactive); in experiment [7] (10 µM), 70.9% (inactive); in experiment [7] (100 µM), 29.2% (inactive); in experiment [8] (10 µM), 83.3% (inactive). Further, the growth was 80.6% (inactive) in experiment [8] (100 µM), 31.3% [100 µM] (inactive) in experiment [9], 66.4% (inactive) in experiment [10] (10 µM) and 38.6% (inactive) in [10] (100 µM).
Turning to `O=C(Nc1cccc(Br)c1)Oc1cccc2cccnc12`, the growth in experiment [1] (10 µM) was 85.8% (inactive); in experiment [1] (100 µM), 9.32% (active); in experiment [2], -17.3% [100 µM] (active); in experiment [3] (10 µM), 99.4% (inactive); in experiment [3] (100 µM), -26.1% (active); in [4] (10 µM) it was 98.6% (inactive). Moreover, the growth in experiment [4] (100 µM) is 26% (inactive); in [7] (10 µM) it was 94.4% (inactive); in experiment [7] (100 µM), 67.9% (inactive); in experiment [8] (10 µM), 97.5% (inactive); in experiment [8] (100 µM), 98.6% (inactive); in experiment [9], 14.4% [100 µM] (inactive). The results for the growth in experiment [10] (10 µM) and in [10] (100 µM) were 115% (inactive) and -0.787% (active), respectively.
`CNC(=O)N/N=C/c1ccc([N+](=O)[O-])o1`: the growth is 97.1% (inactive) in experiment [1] (10 µM unless noted); 107% (inactive) in experiment [2]; 90.7% (inactive) in experiment [3] (10 µM unless noted); 90.5% (inactive) in experiment [4] (10 µM unless noted); 111% (inactive) in [5] (10 µM unless noted); 106% (inactive) in experiment [6]. The growth in [7] (10 µM unless noted) is 114% (inactive); in experiment [8] (10 µM unless noted), 102% (inactive); in experiment [9] it was 96.8% (inactive); in [10] (10 µM unless noted), 82.7% (inactive).
As for `Cc1ccc(NS(=O)(=O)c2ccc(C)cc2)cc1`, the growth was 101% (inactive) and 79.6% (inactive) in [1] (10 µM unless noted); 96.3% (inactive) in [2]; 105% (inactive) and 99.8% (inactive) in [3] (10 µM unless noted); 93% (inactive) and 79.3% (inactive) in [4] (10 µM unless noted); 104% (inactive) and 91.5% (inactive) in [5] (10 µM unless noted); 113% (inactive) and 96.6% (inactive) in experiment [6]. Moreover, the growth in experiment [7] (10 µM unless noted) is 90.9% (inactive) and 96% (inactive); in experiment [8] (10 µM unless noted), 92.8% (inactive) and 93.4% (inactive); in [9], 92.3% (inactive) and 97.2% (inactive); in [10] (10 µM unless noted) it was 94% (inactive) and 98.5% (inactive).
As to `O=C1OCc2cccc3cccc1c23`, the growth in [1] (10 µM unless noted) is 123% (inactive); in experiment [2], 88.2% (inactive); in [3] (10 µM unless noted), 101% (inactive); in experiment [4] (10 µM unless noted), 77% (inactive); in experiment [5] (10 µM unless noted), 101% (inactive); in [6], 95.7% (inactive). Further, the growth in [7] (10 µM unless noted) was 102% (inactive); in experiment [8] (10 µM unless noted), 83.5% (inactive); in experiment [9], 94.5% (inactive); in [10] (10 µM unless noted), 92.6% (inactive).
Consider `Oc1c(Br)c(Br)c(O)c(Br)c1Br`, for which the growth is 104% (inactive) in [1] (10 µM unless noted); 112% (inactive) in experiment [2]; 113% (inactive) in experiment [3] (10 µM unless noted); -80.4% (active) in [4] (10 µM unless noted); 42.6% (inactive) in experiment [5] (10 µM unless noted); -33.2% (active) in experiment [6]. Besides, the growth was 92.5% (inactive) in experiment [7] (10 µM unless noted), 127% (inactive) in experiment [8] (10 µM unless noted), 15.8% (inactive) in [9] and 42.6% (inactive) in experiment [10] (10 µM unless noted).
